Measured values from PubChem BioAssay.
Records with an inconclusive call do not appear. Active and inactive are the calls of the source.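 The calls were made as follows, unless noted: active = normalized viability below 100% at a tested concentration; inactive = the rest.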

What was measured:
[1] = viability loss in pontine glioma line – cell-based, SU-DIPG-XVII, MIPE5.0, CellTiter-Glo, qHTS, dose response (AID 1347060; cut-off not given, nearly all actives have AC50 up to about 26 µM;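 also: cells exposed to compound for 48 hours before viability readout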); settings: CellTiter-Glo ATP luminescence
[2] = viability loss in pontine glioma line – cell-based, SU-DIPG-XIII, MIPE4.0, CellTiter-Glo, qHTS, dose response (AID 1347061; cut-off not given, nearly all actives have AC50 up to about 37 µM;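 also: cells exposed to compound for 48 hours before readout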); settings: CellTiter-Glo ATP luminescence
[3] = viability loss in pontine glioma line – cell-based, JHH-DIPG-1, MIPE4.0, CellTiter-Glo, qHTS, dose response (AID 1347062; cut-off not given, nearly all actives have AC50 up to about 27 µM); settings: JHH-DIPG-1 viability, CellTiter-Glo ATP luminescence
[4] = viability loss in pontine glioma line – cell-based, SU-DIPG-XIII, MIPE5.0, CellTiter-Glo, qHTS, dose response (AID 1347064; cut-off not given, nearly all actives have AC50 up to about 23 µM); settings: CellTiter-Glo ATP luminescence
[5] = growth inhibition of DIPG cells – cell-based, MIPE4.0 library, CellTiter-Glo luminescence, qHTS (AID 1347066; cut-off not given, nearly all actives have AC50 up to about 30 µM;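 also: cells exposed to compound for 48 hours before readout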); settings: SU-DIPG-VI viability, CellTiter-Glo ATP luminescence
[6] = JHH-DIPG-1 glioma cell viability, MIPE5.0 library, CellTiter-Glo luminescence, qHTS (AID 1347067; cut-off not given, nearly all actives have AC50 up to about 26 µM;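 also: cells exposed to compound for 48 hours before readout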); settings: JHH-DIPG-1 glioma viability, CellTiter-Glo ATP luminescence
[7] = growth inhibition of DIPG cells – cell-based, MIPE5.0 library, qHTS (AID 1347068; cut-off not given, nearly all actives have IC50 up to about 30 µM); settings: SU-DIPG-XXV viability
[8] = viability loss with induced miR-34 in A549 – imaging, A549 dox-inducible miR-34, nuclei and caspase counts, primary screen (AID 1347080;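 active = compounds whose cell count with miR-34 switched on is under 0.7 times the count with it off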); settings: A549 miR-34 inducible, Hoechst nuclei count, 48 h
[9] = compounds altering HSF1 focus formation in cells – imaging, Selleck Cancer Library (AID 1347162; in the data active = plate-normalised HSF1 focus index below about 0.46); settings: human cells, HSF1 nuclear foci imaging, at 10 µM; SSMD: measured here: HSF1 foci SSMD mean; cell count: measured here: cell number; plate-normalised HSF1 focus index: stronger effect = lower value
[10] = MELAS cybrid and Rieske KO viability enhancers – cell-based, MELAS cybrids, Rieske KO mouse fibroblasts, CellTiter-Glo, primary screen (AID 1508586;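 active = mean z-score across replicates of 1.96 or higher in either the MELAS or the Rieske mutant cell line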;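 also: z relative to plate mean and SD of compound and empty wells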); settings: low glucose
[11] = drug combination growth inhibition, ovarian cancer – cell-based, oncology-focused library, rucaparib conditional, profiling panel (AID 1508598); settings: patient-derived ovarian cancer cells, CellTiter-Glo viability, 144 h, stronger effect = lower value

O=C(c1cc(Cc2n[nH]c(=O)c3ccccc23)ccc1F)N1CCN(C(=O)C2CC2)CC1
5380: cell count ([8]; measured here: total cells without miR-34 induction)
inactive: outcome [3] | outcome [4] | outcome [5] | outcome [6] | outcome [7] | fold change ([8]; stronger effect = lower value, cell number ratio, induced over uninduced) 0.871 | plate-normalised HSF1 focus index [9] 1.13 | z-score ([10]; MELAS cybrid survival, CellTiter-Glo 48 h, stronger effect = higher value) -0.516 | viability ([11]; at 0.000305 µM, OCI-C5x cells, with rucaparib 10 µM, 100% = cells with rucaparib alone) 125% | viability ([11]; at 0.000305 µM, OCI-C5x cells, without rucaparib) 123% | viability ([11]; at 0.000305 µM, OCI-P5x cells, without rucaparib) 101% | viability ([11]; at 0.00122 µM, OCI-C5x cells, with rucaparib 10 µM, 100% = cells with rucaparib alone) 132% | viability ([11]; at 0.00122 µM, OCI-C5x cells, without rucaparib) 122% | viability ([11]; at 0.00122 µM, OCI-P5x cells, with rucaparib 20 µM, 100% = cells with rucaparib alone) 104% | viability ([11]; at 0.00488 µM, OCI-C5x cells, with rucaparib 10 µM, 100% = cells with rucaparib alone) 128% | viability ([11]; at 0.00488 µM, OCI-C5x cells, without rucaparib) 120% | viability ([11]; at 0.00488 µM, OCI-P5x cells, with rucaparib 20 µM, 100% = cells with rucaparib alone) 101% | viability ([11]; at 0.0195 µM, OCI-C5x cells, with rucaparib 10 µM, 100% = cells with rucaparib alone) 114% | viability ([11]; at 0.0195 µM, OCI-C5x cells, without rucaparib) 123% | viability ([11]; at 0.0781 µM, OCI-C5x cells, with rucaparib 10 µM, 100% = cells with rucaparib alone) 118% | viability ([11]; at 0.0781 µM, OCI-C5x cells, without rucaparib) 119% | viability ([11]; at 0.0781 µM, OCI-P5x cells, with rucaparib 20 µM, 100% = cells with rucaparib alone) 104% | viability ([11]; at 0.313 µM, OCI-C5x cells, with rucaparib 10 µM, 100% = cells with rucaparib alone) 118% | viability ([11]; at 0.313 µM, OCI-C5x cells, without rucaparib) 123% | viability ([11]; at 1.25 µM, OCI-C5x cells, with rucaparib 10 µM, 100% = cells with rucaparib alone) 123% | viability ([11]; at 1.25 µM, OCI-C5x cells, without rucaparib) 117%
active: AC50 [1] 20.9 µM | AC50 [2] 18.7 µM | viability ([11]; at 0.000305 µM, OCI-P5x cells, with rucaparib 20 µM, 100% = cells with rucaparib alone) 96.5% | viability ([11]; at 0.00122 µM, OCI-P5x cells, without rucaparib) 97% | viability ([11]; at 0.00488 µM, OCI-P5x cells, without rucaparib) 92.4% | viability ([11]; at 0.0195 µM, OCI-P5x cells, with rucaparib 20 µM, 100% = cells with rucaparib alone) 96.5% | viability ([11]; at 0.0195 µM, OCI-P5x cells, without rucaparib) 87.9% | viability ([11]; at 0.0781 µM, OCI-P5x cells, without rucaparib) 96% | viability ([11]; at 0.313 µM, OCI-P5x cells, with rucaparib 20 µM, 100% = cells with rucaparib alone) 96.9% | viability ([11]; at 0.313 µM, OCI-P5x cells, without rucaparib) 85.5% | viability ([11]; at 1.25 µM, OCI-P5x cells, with rucaparib 20 µM, 100% = cells with rucaparib alone) 94.6% | viability ([11]; at 1.25 µM, OCI-P5x cells, without rucaparib) 75.5%
7320: cell count [9]
2.16: SSMD [9]
0.876: z-score ([10]; Rieske KO mouse fibroblast survival, CellTiter-Glo 72 h)
4680: cell count ([8]; measured here: total cells with miR-34 induction, stronger effect = lower value)
1.53: fold change ([8]; measured here: relative caspase fold change +Dox/-Dox)
